Compound activity from PubChem.
S aureus helic: inhibitors of S. aureus replicative helicase, primary screen, biochemical, fluorescence unwinding readout; 120,000 compounds, 0.05% hits; replicative DNA helicase (DnaC/DnaB), Staphylococcus aureus; purified S. aureus helicase, fluorescence unwinding assay; inhibition, % (no concentration beside the values); in the data active means inhibition above about 25%, passing the limit was not always enough;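 further: 0% = mean of negative control wells and 100% = mean of positive control wells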
Sa growth 42C: S. aureus growth inhibition at 42 and 30 °C, primary screen, LtaS inhibitor project, RN4220, two temperatures; relative growth, % (no concentration beside the values); OD600, 20 h, 42 °C; active compounds read low; AID 720641, 2013; 170,000 compounds, 0.53% hits;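 active means relative growth at most 50% at the other temperature and 20+ points below 30 °C, or under 10% at both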
Active calls of the source: *; . = no result given; ! = not active in a repeat. The list is not random: actives were taken first. Their share in the collection is about 0.52%.

SMILES | S aureus helic | Sa growth 42C
COc1ccc(C(c2ccc3cccnc3c2O)N2CCCC2)cc1 (stereo not drawn) | -20 | 96
CCC(=O)Nc1nnc(-c2cccc(OC)c2)o1 | -3 | 0.6*
COc1ccc(CCNc2ncnc3c2cnn3-c2ccc(F)cc2)cc1OC | 4 | 95
Cc1noc(C)c1Cn1cnc2scc(-c3ccc(Br)cc3)c2c1=O | -4 | 98
O=C1CSCC(=O)N1c1ccc(Cl)cc1 | -3 | 100
CCOC(=O)c1c(-c2ccc(C)o2)csc1NC(=S)NC(=O)N(C)C | 10 | -0.6*
Cc1occc1C(=O)N=Nc1cc(C(C)(C)C)c(O)c(C(C)(C)C)c1 | 7 | 1.4*
Cn1cc(Br)c(-c2cccc(NC(=O)CSCC(=O)O)c2)n1 | . | 118
CC(=O)OCC1=C(C(=O)O)N2C(=O)[C@@H](NC(=O)CSc3ccncc3)[C@H]2SC1 | . | -0.3*
CC[C@H]1OC(=O)[C@H](C)[C@@H](O[C@H]2C[C@@](C)(OC)[C@@H](O)[C@H](C)O2)[C@H](C)[C@@H](O[C@@H]2O[C@H](C)C[C@H](N(C)C)[C@H]2O)[C@](C)(O)C[C@@H](C)/C(=N\OCOCCOC)[C@H](C)[C@@H](O)[C@]1(C)O | . | 0.1*
O=C(c1noc2c1CCc1ccccc1-2)N1CCCC1 | 9 | 97
c1c(SSc2cn3c(n2)CCC3)nc2n1CCC2 | 3 | -0.6*
CC1CN(c2ccccc2OC(=O)Nc2ccc(OC(F)(F)F)cc2)CC(C)O1 (stereo not drawn) | . | 3.0*
N#CCn1c(CSc2nc3ccccc3c(=O)n2CCC2=CCCCC2)nc2ccccc2c1=O | -19 | 67
Cc1ccc(Cl)cc1NC(=O)CC(O)(C(F)(F)F)C(F)(F)F | 5 | -0.8*
O=C(CSc1nc(-c2cccc(Cl)c2)nc2cc(=O)[nH]n12)Nc1ccccc1 | . | 89
FC(F)(F)c1cccc(N=C=S)c1 | 19 | -1.3*
C=CCN(CC=C)Cn1[nH]c(-c2cccs2)nc1=S | -3 | 38*
Cc1cccc(Cn2nnc3c(=O)[nH]c(C4CCN(C(=O)c5ccccc5F)CC4)nc32)c1 | . | 103
CC(=C\c1ccccc1)/C=C1/SC(=S)N(CCC(=O)Nc2nc(C)cs2)C1=O | -36 | .
N#Cc1c(N)[nH]c(=S)c(C(N)=O)c1-c1cccc(Br)c1 | 16 | 0.3*
O=S(=O)(c1ccc(NC2CCN(Cc3ccccc3)CC2)nc1)N1CCCCC1 | 38* | 94
N=C(N)SCc1cn(-c2ccccc2)nc1-c1ccc(Br)cc1 | -6 | 1.1*
CN(CC1CCCO1)S(=O)(=O)c1ccc(C(=O)Nc2ccc3c(c2)C(=O)NC3=O)cc1 (stereo not drawn) | -9 | 96
Cc1noc(COc2ccccc2OCC(O)CN2CCN(C)CC2)n1 (stereo not drawn) | -2 | 97
SMILES | S aureus helic | Sa growth 42C
CC(=O)N1C(=O)/C(=C\c2cccnc2)NC1=S | 10 | 98
CCn1cc(C(=O)NCC(C)C)c(=O)c2cc(F)c(N3CCN(C(=O)c4ccco4)CC3)cc21 | 3 | 113
CCc1nnc(NC(=O)c2nc(S(=O)(=O)Cc3ccc(C)cc3)ncc2Cl)s1 | . | 11
O=C(/C=C/c1ccccc1)Sc1nc2ccccc2o1 | -9 | 110
CCOC(=O)c1ccc(NC(=S)N2CCC(N(C)C(C)CC)CC2)cc1 (stereo not drawn) | -10 | 98
O=C(CSc1nc(-c2ccccc2F)nc2cc(=O)[nH]n12)Nc1cccc(C(F)(F)F)c1 | . | 2.8*
O=C(O)c1ccc2c(c1)CCCC2 | 2 | 107
COc1ccc(-c2nn(C)c3sc(C(=O)NC(C)C)cc23)cc1OC | 18 | 110
Cc1occc1C(=O)N/N=C/c1ccc(C(C)(C)C)cc1 | 37 | 87
CCOC(=O)/C(C#N)=C/C1=C(N)CC(C)(C)OC1 | 5 | 112
C/C(=N\NC(N)=O)C1CCCCC1 | 8 | 98
Cc1ccc(CNC(=O)Nc2nnc(N3CCCC(C)C3)s2)cc1 (stereo not drawn) | 6 | 99
N#Cc1ccccc1S(=O)(=O)NCC(=O)NC1CCCc2ccccc21 (stereo not drawn) | 6 | 98
Nc1ccc(C(=O)N/N=C/c2cccn2-c2ccc(S(N)(=O)=O)cc2)cc1 | 12 | 99
CCCCOc1ccc(C(=O)N2CCCCC2CCN2CCOCC2)cc1 (stereo not drawn) | . | 100
O=C(CCN1C(=O)c2ccccc2C1=O)Oc1cccc2cccnc12 | -8 | -0.6*
Cc1nc(-c2ccccn2)nc(SCc2ccccc2)c1Cl | . | 19*
CS(=O)(=O)c1ncc(Cl)c(C(=O)N2CCN(c3cccc(Cl)c3)CC2)n1 | . | 64
Cn1c(C(C#N)c2cnn(-c3ccccc3)c(=O)c2Br)nc2ccccc21 (stereo not drawn) | 1 | 103
Cc1ccc(OCC(=O)Nc2cccc3ccc(C)nc23)c(C)c1 | . | 99
COc1cc(C)c(S(=O)(=O)n2ccnc2)cc1C(C)C | -6 | 2.4*
Clc1ccc(-c2cnc3nonc3n2)cc1 | 15 | 0.0*
CCn1cnc2cc(NCc3cccc(OC)c3)ccc21 | 40 | 83
Cc1cc(Nc2ccccc2C)nc(-n2nc(C)cc2C)n1 | . | -0.2*
COC(=O)c1ccc2c(=O)[nH]c(COC(=O)CNC(=O)c3cccs3)nc2c1 | 32* | 83
SMILES | S aureus helic | Sa growth 42C
CC(C)NC(=O)n1cc(F)c(=O)[nH]c1=O | -4 | -0.6*
CCOC(=O)c1c(C)[nH]c(C(=O)C(C)Sc2nnnn2-c2cc(C)ccc2OC)c1C (stereo not drawn) | -4 | 104
Cc1oc2c(c1C(=O)NCCC(C)C)C(=O)c1ccccc1C2=O | -6 | 17
CC[C@H]1OC(=O)[C@H](C)[C@@H](O[C@H]2C[C@@](C)(OC)[C@@H](O)[C@H](C)O2)[C@H](C)[C@@H](O[C@@H]2O[C@H](C)C[C@H](N(C)C)[C@H]2O)[C@](C)(O)C[C@@H](C)/C(=N/OCOCCOC)[C@H](C)[C@@H](O)[C@]1(C)O | . | -0.5*
O=C(Nc1cccc(C(F)(F)F)c1)c1ccc2snnc2c1 | . | 99
Cc1ccccc1Cn1cnc2sc(C)c(C)c2c1=O | 1 | 121
COc1cccc(-c2cc(C(=O)NCC(C)C)on2)c1 | 24 | 84
CC1=CC(C)=NC2Nc3c(C)cc(C)cc3C(=N)C12 (stereo not drawn) | 66* | 85
CC(NC(=O)CSc1ccccn1)c1ccc2c(c1)OCO2 (stereo not drawn) | 5 | 89
CCOC(=O)c1sc(SC#N)c(C(=O)OCC)c1C | -19 | 70
O=C(N[C@@H](CO)[C@H](O)c1ccc([N+](=O)[O-])cc1)C(Cl)Cl | . | 0.2*
Cc1ccc(C(=O)OCC(N)=O)s1 | -5 | 111
CO[C@@]1(NC(=O)C(C(=O)O)c2ccc(O)cc2)C(=O)N2C(C(=O)O)=C(CSc3nnnn3C)CO[C@@H]21 (stereo partly drawn) | . | 88
CCCc1cc2c(=O)c(-c3csc(C)n3)coc2cc1O | 2 | 103
c1ccc(-n2nnnc2Oc2cccc3cccnc23)cc1 | 6 | -0.3*
CCNc1ccc(S(=O)(=O)C(F)(F)F)cc1NCC(=O)N1CCCc2ccccc21 | -15 | 91
CCCCCOc1ccc(C(=O)CCN2CCOCC2)cc1 | 8 | 13*
CC(C)CS(=O)(=O)c1oc(-c2cccs2)nc1S(=O)(=O)c1ccccc1 | 22 | 23*
